According to PubChem BioAssay (Tox21):
Values joined by “and” are separate entries in the source; they are usually repeats but may differ in a detail not shown here. Equal values may be shown once. Results filed as inconclusive are left out. A structure can be active in one record and inactive in another. Active and inactive are the calls of the source. Unless noted, the call rests on the fitted dose curve.

What was measured:
[1] = Nuclear factor erythroid 2-related factor 2/antioxidant responsive element (Nrf2/ARE) small molecule agonists: qHTS cell viability counter screen in human keratinocytes (AID 1919968; active means well fitted curve in the direction sought with a large enough effect in the repeat runs; an effect the other way counts as inactive or inconclusive; further: nearly all actives have a fitted effect of over 55% in size; further: potency means the concentration at half of the fitted maximal effect)
Summary of the method: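 Stably transfected HaCaT (KeratinoSens), 1,500/well. Test agents in DMSO were applied for 23 h, 37 C/5% CO2. CellTiter-Fluor was incubated 1 h before the fluorescence read.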

[2] = Nuclear factor erythroid 2-related factor 2/antioxidant responsive element (Nrf2/ARE) small molecule agonists: luciferase reporter gene qHTS assay in human keratinocytes (AID 1919969); further: nearly all actives have a fitted effect of over 35% in size; further: potency means the concentration at half of the fitted maximal effect
[3] = target: Gonadotropin-releasing hormone receptor (Homo sapiens) (UniProt P30968); test: Human gonadotropin-releasing hormone receptor (GnRHR) small molecule agonists, calcium flux assay in GnRHR-HEK293 cells (AID 1920063); further: nearly all actives have a fitted effect of over 35% in size
Summary of the method: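 Stable human GnRHR HEK293 line. 18 h plating, then calcium dye for 1 h at 37 C. Agonist-mode compound addition from DMSO stocks; fluorescence monitored 3 min.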

[4] = target: KiSS-1 receptor (Homo sapiens) (UniProt Q969F8); test: Human kisspeptin (KISS1R) small molecule agonists, calcium flux assay in KISS1R-HEK293 cells (AID 1920064; active means well fitted curve in the direction sought with a large enough effect in the repeat runs; an effect the other way counts as inactive or inconclusive)
Summary of the method: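 After overnight (18 h) culture at 37 C/5% CO2, human KISS1R-HEK293 cells received calcium dye for 1 h, then test compound; emission at 540 nm (excitation 480 nm) was tracked for 3 min.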

[5] = G protein-coupled receptor (GPCR) small molecule agonists, calcium flux assay: HEK293 wild type cell line counter screen (AID 1920065)
Summary of the method: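 Following 18 h incubation at 37 C/5% CO2, plates got calcium dye for 1 h; compounds, ATP or DMSO were then pinned in and fluorescence followed kinetically (480/540 nm).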

[6] = p53 small molecule agonists, cell-based qHTS assay with human liver microsomes (AID 1963577);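 further: p53 response element beta-lactamase reporter cells with liver microsomes plus NADPH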
Summary of the method: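 Steps: plate p53RE-bla cells, incubate 5 h at 37 C; add compound in DMSO; add microsomes (0.5 mg/mL final) and NADPH (0.5 mg/mL final); incubate 16 h at 37 C; add LiveBLAzer, 2 h RT; read fluorescence.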

[7] = p53 small molecule agonists, cell-based qHTS assay with rat liver microsomes (AID 1963578)
Summary of the method: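 Metabolic activation is supplied by rat liver microsomes with NADPH (each 0.5 mg/mL final). p53RE-bla cells incubate with compound 16 h at 37 C; reporter activity is measured by LiveBLAzer fluorescence.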

[8] = p53 small molecule agonists, cell-based qHTS assay with human liver microsomes: qHTS cell viability counter screen (AID 1963579); further: nearly all actives have a fitted effect of over 45% in size
Summary of the method: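 After the 460/530 nm beta-lactamase read, CellTiter-Glo was added to the same wells and luminescence measured after 30 min at room temperature, giving viability of p53RE-bla cells treated 16 h with compounds plus microsomes and NADPH.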

[9] = p53 small molecule agonists, cell-based qHTS assay with rat liver microsomes: qHTS cell viability counter screen (AID 1963580); further: nearly all actives have a fitted effect of over 45% in size
Summary of the method: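 Cytotoxicity counter screen: intracellular ATP read by CellTiter-Glo luminescence in the p53 reporter wells. HCT-116 p53RE-bla cells were treated for 16 h at 37 C alongside rat liver microsomes and NADPH, each 0.5 mg/mL final.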

[10] = p53 small molecule agonists, cell-based qHTS assay: qHTS cell viability counter screen (AID 1963581); further: nearly all actives have a fitted effect of over 45% in size
Summary of the method: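 qHTS counter screen: 16 h compound exposure at 37 C of p53RE-bla HCT-116 cells (4,000 per well, seeded 5 h prior), cell viability by ATP luminescence.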

[11] = p53 small molecule agonists, cell-based qHTS assay (AID 1963582; active means well fitted activation curve with a large enough effect in the signal ratio in the repeat runs, not every such curve was filed as active; the % refers to the signal ratio)
Summary of the method: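 Measured: fluorescence from cleaved LiveBLAzer substrate. System: p53RE-bla cells, 16 h compound treatment at 37 C, 2 h substrate step at room temperature.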

[12] = target: 5-hydroxytryptamine receptor 2A (Homo sapiens) (UniProt P28223); test: 5-hydroxytryptamine receptor 2A (HTR2A) small molecule antagonists, cell-based qHTS assay (AID 1963586); further: nearly all actives have a fitted effect of over 45% in size; further: potency means the concentration at half of the fitted maximal effect
Summary of the method: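 CHO cells stably expressing human HTR2A were plated for 18 h at 37 C, then loaded with calcium dye for 1 h. Compounds were preincubated 5 min at room temperature before DOI (4 nM solution) was added. Kinetic fluorescence was read for 3 min.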

[13] = target: 5-hydroxytryptamine receptor 2A (Homo sapiens) (UniProt P28223); test: 5-hydroxytryptamine receptor 2A (HTR2A) small molecule agonists, cell-based qHTS assay (AID 1963587); further: nearly all actives have a fitted effect of over 30% in size; further: potency means the concentration at half of the fitted maximal effect
Summary of the method: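 Kinetic calcium-flux fluorescence (2 min, 1 sec intervals) after compound addition in agonist mode. HTR2A-CHO cells were cultured 18 h, then dye-loaded 1 h at 37 C.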

[14] = target: Muscarinic acetylcholine receptor M1 (Homo sapiens) (UniProt P11229); test: Cholinergic receptor muscarinic 1 (CHRM1) small molecule agonists, cell-based qHTS assay (AID 1963589); further: nearly all actives have a fitted effect of over 35% in size
Summary of the method: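 Kinetic fluorescence (1 s intervals) of calcium-sensitive dye in human M1 CHO cells after compound addition; cells pre-incubated 18 h at 37 C/5% CO2 and dye-loaded 1 h.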

[15] = cAMP Responsive Elements (CRE) small molecule agonists, cell-based qHTS assay (AID 1963590)
Summary of the method: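 Test agents in DMSO were incubated 3 h at 37 C/5% CO2 with CRE-bla HEK 293T cells seeded 18 h earlier; LiveBLAzer B/G FRET substrate was added and read after 2 h at room temperature.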

[16] = cAMP Responsive Elements (CRE) small molecule antagonists, cell-based qHTS assay (AID 1963591; active means well fitted inhibition curve with a large enough effect in the signal ratio in the repeat runs, not every such curve was filed as active; the % refers to the signal ratio)
Summary of the method: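 Reporter line CRE-bla HEK 293T in dialyzed-FBS DMEM; cells preincubated 18 h, treated 3 h with compound plus NKH477 (0.25 uM final); LiveBLAzer FRET, 2 h RT.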

[17] = target: Beta-2 adrenergic receptor (Homo sapiens) (UniProt P07550); test: Adrenergic beta2 receptor (ADRB2) small molecule antagonists, cell-based qHTS assay (AID 1963592); further: nearly all actives have a fitted effect of over 50% in size; further: potency means the concentration at half of the fitted maximal effect
Summary of the method: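 Assay format: CHO-ADRB2 cells, 18-20hr seeding at 37C/5% CO2, then compound plus 1nM isoproterenol agonist mix for 0.5hr RT. Homogeneous time-resolved fluorescence cAMP detection after 1hr, expressed as 665/615 nm ratio.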

[18] = target: D(2) dopamine receptor (Homo sapiens) (UniProt P14416); test: Dopamine D2 receptor (DRD2) small molecule antagonists, cell-based qHTS assay (AID 1963595; active means well fitted inhibition curve with a large enough effect in the signal ratio in the repeat runs, with a control signal flat; the % refers to the signal ratio)
Summary of the method: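 HEK293 cells stably expressing DRD2, preincubated with 0.1 mM Ro20-1724 and compounds 10 min, were stimulated with 200 nM NKH477 plus 12 nM quinpirole for 30 min at room temperature; cAMP measured by HTRF (665/620 nm).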

[19] = target: D(2) dopamine receptor (Homo sapiens) (UniProt P14416); test: Dopamine D2 receptor (DRD2) small molecule agonists, cell-based qHTS assay (AID 1963594); further: nearly all actives have a fitted effect of over 35% in size
Summary of the method: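 cAMP accumulation in DRD2-HEK293 cells measured by HTRF after 1 h detection; compounds added 10 min before NKH477 (200nM […]) forskolin-analogue stimulation, 30 min at room temperature, with Ro20-1724 present at 0.1 mM final.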

[20] = target: Muscarinic acetylcholine receptor M1 (Homo sapiens) (UniProt P11229); test: Cholinergic receptor muscarinic 1 (CHRM1) small molecule antagonists, cell-based qHTS assay (AID 1963588); further: nearly all actives have a fitted effect of over 40% in size; further: potency means the concentration at half of the fitted maximal effect
Summary of the method: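 Compounds were tested at 15 concentrations in three independent runs. Dye-loaded CHRM1-CHO cells were exposed 5 min at room temperature before stimulation by acetylcholine added at 50nM. Intracellular calcium was read kinetically on FDSS for 3 min.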

Measured: Potency

Muscarinic acetylcholine receptor M1 (Homo sapiens), sequence (P11229 whole entry, looked up): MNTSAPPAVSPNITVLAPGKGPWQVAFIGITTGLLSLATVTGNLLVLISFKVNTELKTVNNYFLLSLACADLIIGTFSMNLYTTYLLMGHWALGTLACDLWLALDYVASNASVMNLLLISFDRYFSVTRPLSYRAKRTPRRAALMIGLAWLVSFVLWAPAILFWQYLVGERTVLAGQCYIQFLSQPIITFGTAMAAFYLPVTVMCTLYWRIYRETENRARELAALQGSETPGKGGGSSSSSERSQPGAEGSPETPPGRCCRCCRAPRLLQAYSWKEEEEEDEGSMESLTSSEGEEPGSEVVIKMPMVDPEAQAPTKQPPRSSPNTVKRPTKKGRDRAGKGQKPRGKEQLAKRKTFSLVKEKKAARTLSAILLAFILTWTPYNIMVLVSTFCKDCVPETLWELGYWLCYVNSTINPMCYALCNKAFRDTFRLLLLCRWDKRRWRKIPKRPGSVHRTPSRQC
Gonadotropin-releasing hormone receptor (Homo sapiens), sequence (P30968 whole entry, looked up): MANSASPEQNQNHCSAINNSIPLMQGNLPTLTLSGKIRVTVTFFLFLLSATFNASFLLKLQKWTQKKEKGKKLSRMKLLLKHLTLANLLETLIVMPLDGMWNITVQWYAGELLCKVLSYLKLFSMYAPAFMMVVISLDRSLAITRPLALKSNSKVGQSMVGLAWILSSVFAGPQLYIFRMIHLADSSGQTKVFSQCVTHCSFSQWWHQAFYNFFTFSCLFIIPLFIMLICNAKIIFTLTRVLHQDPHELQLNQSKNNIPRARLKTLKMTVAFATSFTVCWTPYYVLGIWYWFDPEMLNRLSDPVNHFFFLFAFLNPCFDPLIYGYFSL
D(2) dopamine receptor (Homo sapiens), sequence (P14416 whole entry, looked up): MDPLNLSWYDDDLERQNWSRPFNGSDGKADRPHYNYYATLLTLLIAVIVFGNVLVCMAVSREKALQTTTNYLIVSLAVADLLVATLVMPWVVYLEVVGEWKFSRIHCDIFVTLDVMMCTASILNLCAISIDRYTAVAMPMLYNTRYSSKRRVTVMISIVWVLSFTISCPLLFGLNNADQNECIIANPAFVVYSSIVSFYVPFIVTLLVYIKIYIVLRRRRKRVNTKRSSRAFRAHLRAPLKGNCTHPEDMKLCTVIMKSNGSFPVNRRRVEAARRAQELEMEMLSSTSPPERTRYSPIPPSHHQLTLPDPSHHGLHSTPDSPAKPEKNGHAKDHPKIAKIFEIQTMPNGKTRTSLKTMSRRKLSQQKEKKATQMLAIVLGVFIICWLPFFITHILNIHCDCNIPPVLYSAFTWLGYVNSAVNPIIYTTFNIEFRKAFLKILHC
Beta-2 adrenergic receptor (Homo sapiens), sequence (P07550 whole entry, looked up): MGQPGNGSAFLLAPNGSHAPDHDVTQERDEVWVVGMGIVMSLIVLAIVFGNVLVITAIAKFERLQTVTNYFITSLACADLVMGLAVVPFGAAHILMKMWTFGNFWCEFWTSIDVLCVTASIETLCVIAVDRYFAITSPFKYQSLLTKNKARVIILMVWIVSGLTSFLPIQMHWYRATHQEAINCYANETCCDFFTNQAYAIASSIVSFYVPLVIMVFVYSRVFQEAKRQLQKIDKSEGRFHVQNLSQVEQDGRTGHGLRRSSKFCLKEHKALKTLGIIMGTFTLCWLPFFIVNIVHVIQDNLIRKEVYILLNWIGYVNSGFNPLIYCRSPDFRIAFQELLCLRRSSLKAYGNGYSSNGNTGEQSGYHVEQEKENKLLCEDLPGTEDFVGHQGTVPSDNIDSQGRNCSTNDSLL
KiSS-1 receptor (Homo sapiens), sequence (Q969F8 whole entry, looked up): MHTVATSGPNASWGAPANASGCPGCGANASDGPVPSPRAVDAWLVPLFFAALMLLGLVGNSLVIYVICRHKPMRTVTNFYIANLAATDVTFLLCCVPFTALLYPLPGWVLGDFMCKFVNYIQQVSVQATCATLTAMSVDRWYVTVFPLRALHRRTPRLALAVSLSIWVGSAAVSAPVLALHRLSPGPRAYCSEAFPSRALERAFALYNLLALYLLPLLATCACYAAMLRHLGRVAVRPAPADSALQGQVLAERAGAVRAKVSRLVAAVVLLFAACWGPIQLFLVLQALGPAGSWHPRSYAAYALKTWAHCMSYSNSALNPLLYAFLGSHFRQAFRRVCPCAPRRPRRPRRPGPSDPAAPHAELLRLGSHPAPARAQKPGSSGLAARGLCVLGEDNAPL
5-hydroxytryptamine receptor 2A (Homo sapiens), sequence (P28223 whole entry, looked up): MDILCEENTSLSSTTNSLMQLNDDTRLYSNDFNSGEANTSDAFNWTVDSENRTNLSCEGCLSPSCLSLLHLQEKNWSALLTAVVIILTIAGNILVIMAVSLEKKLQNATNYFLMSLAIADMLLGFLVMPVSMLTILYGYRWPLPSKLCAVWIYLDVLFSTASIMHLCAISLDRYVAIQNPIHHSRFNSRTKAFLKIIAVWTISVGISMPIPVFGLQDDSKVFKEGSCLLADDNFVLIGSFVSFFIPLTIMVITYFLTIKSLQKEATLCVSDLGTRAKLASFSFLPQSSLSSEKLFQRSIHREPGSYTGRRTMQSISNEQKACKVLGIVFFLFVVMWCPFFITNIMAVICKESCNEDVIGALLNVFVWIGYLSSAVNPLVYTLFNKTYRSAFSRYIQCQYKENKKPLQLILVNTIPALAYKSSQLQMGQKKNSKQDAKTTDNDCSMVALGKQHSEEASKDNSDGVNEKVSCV

C=CCCl
not listed: [19] | [20]
inactive: all other assays above

CCCCC(C#N)(Cn1cncn1)c1ccc(Cl)cc1 (stereo unspecified)
not listed: [15] | [16] | [20]
inactive: all other assays above

Cc1cccc(N)c1
not listed: [14]
inactive: all other assays above

CCCCN(CC)C(=O)SCCC
not listed: [14]
inactive: all other assays above

C/C=C/CC#N
not listed: [14]
inactive: all other assays above

[O-][Cl+]O
not listed: [14] | [15]
inactive: all other assays above

Cc1cc(Cl)ccc1OCC(=O)O
not listed: [15] | [17]
inactive: all other assays above

OC(Cc1ccccc1Cl)(Cn1cncn1)C1(Cl)CC1 (stereo unspecified)
not listed: [14] | [16]
inactive: all other assays above

CNC(=O)Oc1ccccc1C1OCCO1
not listed: [14] | [15]
inactive: all other assays above

CC(C)(N)Cc1ccccc1Cl
not listed: [14]
inactive: all other assays above

CCOC(=O)C(O)(c1ccc(Cl)cc1)c1ccc(Cl)cc1
6.99 µM (active) and inactive: [13]
33.8 µM (active) and inactive: [12]
69.3 µM (active) and inactive: [17]
active: [1] 61.8 µM | [20] 8.48 µM
not listed: [15] | [16] | [19]
inactive: all other assays above

CNC
3.34 µM (active) and inactive: [20]
not listed: [15] | [17]
inactive: all other assays above

COC[C@@H](NC(C)=O)C(=O)NCc1ccccc1
not listed: [13]
inactive: all other assays above

N#CC(Cl)Cl
active: [2] 59.5 µM
not listed: [14] | [20]
inactive: all other assays above

O=NN(c1ccccc1)c1ccccc1
not listed: [14] | [15]
inactive: all other assays above

CC1=C(C(=O)Nc2ccccc2)SCCO1
inactive and 61.1 µM (active): [2]
not listed: [14] | [20]
inactive: all other assays above
